Screening results (PubChem)
Rows were chosen to be rich in hits. Some 2.4% of all compounds tested hit in one or more screens of this group.
M1 ag: agonists of human M1 muscarinic receptor | activation, % at 3 µM | AID 588814 | CHO-K1 hM1, Fluo-8 calcium fluorescence, agonist mode; 0% DMSO, 100% acetylcholine EC100 | P11229 | 0.33% of 360,000 active;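 active = activation above the run's mean compound activation plus 3 SD, cut at about 16% in these data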;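 note: peak over basal fluorescence ratio within a 140 s kinetic read after compound addition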
Target sequence (P11229 whole entry, looked up): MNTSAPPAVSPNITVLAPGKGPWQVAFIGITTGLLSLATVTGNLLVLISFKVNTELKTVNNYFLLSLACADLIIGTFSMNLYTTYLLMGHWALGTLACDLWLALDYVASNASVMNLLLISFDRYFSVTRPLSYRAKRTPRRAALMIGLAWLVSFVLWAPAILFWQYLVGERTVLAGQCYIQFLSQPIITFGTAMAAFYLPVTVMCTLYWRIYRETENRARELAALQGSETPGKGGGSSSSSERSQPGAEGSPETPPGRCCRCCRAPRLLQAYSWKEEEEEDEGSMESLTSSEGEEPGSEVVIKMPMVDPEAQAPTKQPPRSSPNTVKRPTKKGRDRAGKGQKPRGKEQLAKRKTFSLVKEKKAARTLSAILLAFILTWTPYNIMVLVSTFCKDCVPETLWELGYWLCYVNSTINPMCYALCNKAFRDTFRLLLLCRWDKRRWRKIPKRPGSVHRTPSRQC
CHO-K1 Ca antag: counter-screen for M1 antagonists: effect in parental CHO-K1 cells; ATP-induced calcium, Fluo-8 fluorescence; inhibition, % at 3 µM; AID 602250; 0.6% of 360,000 active;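 active = inhibition above a per-plate cutoff, the plate's mean sample inhibition plus 3 SD, cut at about 24% in these data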;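 note: 0% = DMSO plus EC80 ATP and 100% = DMSO alone without ATP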
CHO-K1 Ca ag: M1 agonist counterscreen hit in parental CHO-K1 cells. Fluo-8 calcium fluorescence; scaled to maximal ATP response, vehicle zero. activation, % at 3 µM. 0.48% of 360,000 active; in the data active = activation above about 15%;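 note: untransfected CHO-K1 host cells lacking M1 receptor as counterscreen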
M1 PAM: potentiates human M1 receptor response to acetylcholine. P11229. CHO-K1 hM1, Fluo-8 calcium fluorescence, ACh EC20; 0% = ACh EC20, 100% = maximal ACh. activation, % at 3 µM. 0.088% of 360,000 active. AID 588819; in the data active = activation above about 19%, passing the limit was not always enough
M1 PAM parental: counter-screen for M1 PAMs: effect in parental CHO-K1 cells | ATP EC20, Fluo-8 calcium fluorescence; 0% at ATP EC20, 100% at ATP max | 0.02% of 360,000 active | activation, % at 3 µM | AID 602247;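 active = activation above the run cutoff, the mean activation of all test compounds plus 3 SD, cut at about 40% in these data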;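 note: peak over basal fluorescence ratio in a 140 s read after ATP addition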
M1 antag: blocks human M1 muscarinic receptor; inhibition, % at 3 µM; P11229; 1.3% of 360,000 active; CHO-K1 hM1, Fluo-8 calcium fluorescence, ACh EC80 antagonist; AID 588852;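 active = percent inhibition above its own plate's cutoff, namely the mean of that plate's compound wells plus 3 SD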;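 note: peak over basal fluorescence ratio during 140 s after agonist addition; 0% = ACh EC80 plus DMSO and 100% = DMSO alone without agonist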
Active calls of the source: *.

SMILES | M1 ag | CHO-K1 Ca antag | CHO-K1 Ca ag | M1 PAM | M1 PAM parental | M1 antag
O=C1CCCC2=C1C(c1cccs1)n1ncnc1N2 (configuration not stated) | -1 | -14 | 0 | -2 | 7 | 0
O=C(NCc1ccccc1C(F)(F)F)c1cccc2c1C(=O)c1ccc(N3CCC(N4CCCCC4)CC3)cc1S2(=O)=O | 2 | -1 | 11 | -28 | 15 | 39*
CC1(C)CC2CC(C)(CN2C(=S)Nc2ccccc2)C1 (configuration not stated) | -5 | -12 | 16* | 8 | 22 | -5
COc1ccccc1NC(=O)Cn1cnc2sc(C)c(S(=O)(=O)N3CCCCC3)c2c1=O | -3 | -5 | 1 | -5 | 20 | 4
Cc1ccc(CSCC(=O)N2CCOCC2)cc1 | -4 | -10 | 1 | 2 | 7 | -6
CC(C)Cc1ccc(C(C)C(=O)Nc2cccnc2)cc1 (configuration not stated) | 13 | 5 | 16* | -15 | 7 | 32*
C=CCn1c(COc2ccc(CC)cc2)nnc1SC/C(O)=C(\C#N)c1nc2ccccc2[nH]1 | -4 | 26* | 0 | -9 | -8 | 15
COc1ccc(NC(=O)CSc2ccccn2)cc1OC | 0 | -3 | 0 | 7 | 16 | -5
CC(C)(C)NC(=O)CN(Cc1cccs1)C(=O)CCN1CCc2ccccc21 | -9 | 17 | 2 | 0 | -13 | -4
CC1(C)Cc2c(sc3ncn(N)c(=N)c23)CO1 | 0 | 27* | -1 | 9 | -4 | -16
CCOC(=O)N1CCN(C(=O)c2ccc(CS(=O)Cc3ccc(C)cc3)o2)CC1 (configuration not stated) | 2 | 9 | 1 | 6 | -7 | 3
Cn1ccnc1C1CCCCN1Cc1nc(-c2ccc3c(c2)OCO3)no1 (configuration not stated) | -8 | 7 | 0 | -25 | -7 | 59*
Cc1ccc(S(=O)(=O)N2CCC(C(=O)N3CCC[C@H]3C(=O)NC3CCS(=O)(=O)C3)CC2)cc1 (some centres not stated) | -2 | 0 | 2 | -17 | 15 | 54*
CN1CCN(c2nc(-c3ccccc3)cc(C(F)(F)F)n2)CC1 | -4 | 7 | 0 | -19 | -2 | 43*
CCOC(=O)C1CCCN(C(=O)CCCn2nc(C)n3c(cc4sccc43)c2=O)C1 (configuration not stated) | 34* | 7 | 0 | -16 | 0 | 10
CCc1ccc2[nH]cc(C(=O)N3CCCCCC3)c(=O)c2c1 | -2 | 18 | 0 | 7 | -6 | -1
O=C(COc1ccc(Br)cc1)N(Cc1nnc(-c2ccccc2Cl)o1)C1CC1 | -5 | -6 | 5 | -23 | 7 | 37*
CN(C)S(=O)(=O)c1cccc(NC(=O)c2cccc(S(=O)(=O)N3CCc4ccccc43)c2)c1 | -4 | 1 | 9 | -19 | 0 | 34*
COc1ccccc1CN(C)C[C@H]1OCc2cnnn2CCCC(=O)N([C@@H](C)CO)C[C@@H]1C | -11 | -1 | 1 | -34 | 14 | 102*
FC(F)(F)c1cccc(NC(=S)NC2CCCC2)c1 | -4 | 25* | 9 | -14 | -16 | 18
COc1ccc(/C=C/C(=O)c2ccc(OC)cc2OC)c(OC)c1 | -2 | 7 | 0 | 1 | -2 | -9
CC(CN1CCCC1)OC(=O)C(c1ccccc1)c1ccccc1 (configuration not stated) | -9 | -9 | 1 | -22 | 11 | 29
O=C1CC(c2ccc(O)c(O)c2)Oc2cc(O)cc(O)c21 (configuration not stated) | 2 | 12 | 0 | 15 | -12 | -11
Cc1ccc(C(O)(CCN2CCCCC2)c2ccccc2)cc1 (configuration not stated) | -9 | -8 | 0 | -27 | 5 | 101*
COc1ccc(C(=O)C[n+]2ccccc2/C=N/O)cc1 | -10 | 9 | 0 | -21 | -7 | 16
SMILES | M1 ag | CHO-K1 Ca antag | CHO-K1 Ca ag | M1 PAM | M1 PAM parental | M1 antag
CN(Cc1ccccc1)C(=O)c1cccc(NC(=O)Cc2ccc([N+](=O)[O-])cc2)c1 | -8 | -5 | 10 | -23 | -5 | 16
OC(COc1ccccc1)CN1CCN(C(c2ccccc2)c2ccccc2)CC1 (configuration not stated) | -9 | 2 | -1 | -24 | 4 | 23
O=C(NC(Cc1ccc2c(c1)OCO2)C(=O)NC(Cc1ccccc1)C(=O)O)c1ccccc1 (configuration not stated) | -3 | 25* | 0 | 3 | -6 | 4
O=c1c2ccccc2nc(COc2ccccc2)n1/N=C/c1cn[nH]c1-c1ccccc1 | -4 | 4 | 5 | -10 | 14 | 28*
COc1cc(/C=N\NC(=O)c2ccc(-c3ccccc3)cc2)cc(Br)c1O | -3 | -1 | 0 | 10 | -2 | -7
COc1ccc(C(=O)N/N=C(\C)CC(=O)Nc2ccccn2)cc1OC | -3 | -12 | 2 | 2 | 9 | -6
O=C(NC1CCCCC1)c1cc2ccccc2cc1O | 1 | -21 | -1 | 24* | -8 | -25
Cc1ccc(C)c(NC(=O)CN(C)C(=O)c2cc(S(=O)(=O)N3CCOCC3)ccc2N2CCCC2)c1 | -5 | -5 | 2 | -1 | 22 | -5
COc1ccc(N(C)S(=O)(=O)c2cccc(C(=O)OCC(=O)NCc3ccccc3OC)c2)cc1 | 1 | 0 | 10 | -13 | 2 | 25*
Cc1cccc(NC(=O)c2cc(S(=O)(=O)N3CCCCC3)c[nH]2)c1C | -2 | -3 | 1 | 3 | 15 | -4
COc1cccc(N/C=C/C(=O)c2ccc(OC)c(OC)c2)c1 | -3 | -2 | 1 | 0 | 12 | -10
O=C(Cc1ccc(Cl)cc1)Nc1ccccc1Sc1ccccc1 | -9 | -8 | 1 | 0 | 14 | -3
OCC1(Cc2ccccc2)CCN(Cc2ccc(-c3ccco3)cc2)CC1 | -1 | -14 | 2 | -6 | 23 | 20
CC(=O)N(c1ccccc1)C1CCCC1 | -10 | -12 | 0 | 2 | 27 | -7
COc1cccc(C2CC(c3cccs3)=NN2C(=O)CSC2=NN3CCCC(=O)N=C3S2)c1OC (configuration not stated) | -6 | 24* | 1 | -2 | -2 | 6
COc1ccc(C(Nc2ccccn2)c2c(NC(=O)c3ccco3)sc(C)c2C)cc1OC (configuration not stated) | -9 | 7 | 1 | 4 | 0 | 7
Cc1nc2c(-c3ccccc3)c(C)nn2c(C)c1CCC(=O)NCc1ccco1 | -1 | -8 | 0 | 6 | 19 | -9
CCCC(=O)Nc1ccc2c(c1)Cc1ccccc1-2 | -6 | 5 | 0 | -9 | -13 | 12
COc1cc(NC(=S)N2CCN(C(c3ccccc3)c3ccccc3)CC2)cc(OC)c1 | -8 | -3 | 0 | -23 | 3 | 30*
CC(C)Cc1ccc(C(C)C(=O)Nc2ccc(O)cc2)cc1 (configuration not stated) | 54* | 34* | 29* | -15 | 6 | 50*
